According to PubChem BioAssay (EPA / NIEHS):
Results filed as inconclusive are left out. The source made the active and inactive calls. How the source made its calls: active means hit-call score of the fitted dose curve at least 0.9, where 1 is the maximum; inconclusive means response in the unintended direction; inactive means score below 0.9.

read-out: HMG-CoA synthase (HMGCS2), HMGCS2 (gene 3158); assay: CLD_HMGCS2_24hr: CellzDirect (CLD) Gene Expression Assay for HMG-CoA synthase (HMGCS2) at 24 hours (AID 2283691)
Protocol: CLD_24hr is a cell-based, multiplexed-readout assay that uses hepatocyte, a human liver primary cell, with measurements taken at 24 hours after chemical dosing in a 96-well plate.CLD_HMGCS2_24hr is one of 16 assay component(s) measured or calculated from the CLD_24hr assay. It is designed to make measurements of mRNA induction, a form of inducible reporter, as detected with chemiluminescence signals by Quantitative Nuclease Protection Assay (qNPA) technology.Data from the assay component CLD_HMGCS2_24hr was analyzed at the endpoint, CLD_HMGCS2_24hr, in the positive analysis fitting direction relative to DMSO as the negative control and baseline of activity. Using a type of inducible reporter, gain-of-signal activity can be used to understand changes in the reporter gene as they relate to the gene HMGCS2. Furthermore, this assay endpoint can be referred to as a primary readout. To generalize the intended target to other relatable targets, this assay endpoint is annotated to the lyase intended target family, where subfamily is HMG-CoA synthase.
Human hepatocyte cultures were treated daily for two consecutive days with fresh dosing solutions containing appropriate concentrations of the 320 ToxCast chemicals (chemical identities were blinded to CellzDirect and other ToxCast collaborators), vehicle control (0.2% DMSO), and positive control inducers as summarized in Table 1. Due to the large number of treatment groups and chemicals examined, the ToxCast chemicals were divided into two groups (spanning two independent cultures of hepatocytes from separate donor preparations (Hu778: ToxCast plates 1 and 2; Hu776: ToxCast plates 3 and 4). Each preparation of human hepatocyte cultures was treated with respective vehicle control, medium only control, set of six positive controls/reference chemicals for the five hepatic receptor pathways, and a subset of eight of the ToxCast chemicals (indoxacarb, pyrithiobac-sodium, norflurazon, cyhalofop-butyl, methomyl, thiram, acetochlor, and propiconazole). These replicate data, coupled with internal replicates designed within the blinded ToxCast chemical library, provided additional data to evaluate interindividual differences between hepatocyte preparations and their potential impact on chemical profiles.Cell morphology and integrity were evaluated using phase-contrast microscopy as an indicator of hepatocyte cell health (Tyson & Green, 1987). Cultures for each treatment group (i.e., media, vehicle [0.2% DMSO], positive control inducers [multiple concentrations], and the ToxCast chemicals [multiple concentrations]) were observed and cell morphology was assessed relative to vehicle control cultures at each harvest time point (0, 6, 24, or 48 h). […] Images were evaluated at the conclusion of the study to assess changes in cell integrity and account for the effects of chemical exposure on uncharacteristic changes in concentration-dependent gene expression profiles. The results from these determinations of apparent cytotoxicity were annotated (yes/no) alongside the corresponding qNPA data for reference.At the conclusion of each treatment period, hepatocyte cultures (96-well) were washed with 1 volume of HBSS, lysed by addition of 25 ul ArrayPlate lysis buffer (HTG, Tucson, AZ), and 70 ul/well of Denaturation Oil, denatured by incubation at 95C for 10 min, and frozen at approximately -70C until analysis by nuclease protection assay (qNPA) (Roberts et al., 2007). For qNPA analysis, cell lysates were thawed at 50C for approximately 30 min, qNPA probes were added, and samples were incubated at 95C for 10 min to begin the detection process by denaturing the target RNA, dissociating the duplexes and secondary structure hybridization. At the conclusion of the hybridization period, S1 nuclease reagent was added to each sample to digest all nonprotected nucleotides at 50C for 60-90 min. […]

Compound	outcome	AC50
COC(=O)c1ccccc1S(=O)(=O)NC(=O)Nc1nc(OC(F)F)cc(OC(F)F)n1	inactive	
CCSC(=O)N(CC(C)C)CC(C)C	inactive	
CCC(C)OC(=O)N1CCCCC1CCO (centres undefined)	inactive	
c1ccc(Nc2ccccc2)cc1	inactive	
N#CSCSc1nc2ccccc2s1	inactive	
CCCCC(CC)COC(=O)c1ccccc1C(=O)O (centres undefined)	inactive	
CCOC(=O)C(C)Oc1ccc(Oc2cnc3cc(Cl)ccc3n2)cc1 (centres undefined)	inactive	
CCCOC(=O)c1ccc(C(=O)OCCC)nc1	inactive	
CC(C)(c1ccc(O)cc1)c1ccc(O)cc1	inactive	
COC(=O)c1c(Cl)nn(C)c1S(=O)(=O)NC(=O)Nc1nc(OC)cc(OC)n1	inactive	
CCOC(=O)NCCOc1ccc(Oc2ccccc2)cc1	inactive	
O=C(O)C1(C(=O)Nc2ccc(Cl)cc2Cl)CC1		34.9 µM (active)
CCCOC(=O)NCCCN(C)C	inactive	
C#CCOC(=O)[C@@H](C)Oc1ccc(Oc2ncc(Cl)cc2F)cc1	inactive	
CCOC(=O)COc1cc(-n2ncc(C(F)(F)F)c(C)c2=O)c(F)cc1Cl	inactive	
Oc1ccc(C(c2ccc(O)cc2)C(Cl)(Cl)Cl)cc1	inactive	
CSC(=O)c1cccc2nnsc12		7.33 µM (active)
CCOC(=O)C(C)Oc1ccc(Oc2nc3ccc(Cl)cc3o2)cc1 (centres undefined)	inactive	
CCCCOC(=O)[C@@H](C)Oc1ccc(Oc2ccc(C(F)(F)F)cn2)cc1	inactive	
COC(=O)c1ccc(CNS(C)(=O)=O)cc1S(=O)(=O)NC(=O)Nc1nc(OC)cc(OC)n1	inactive	
OB(O)O	inactive	
COC(=O)c1ccccc1C(=O)O	inactive	
COc1c(Cl)ccc(Cl)c1C(=O)O	inactive	
CCCCOC(=O)C(C)Oc1ccc(Oc2ccc(C(F)(F)F)cn2)cc1 (centres undefined)	inactive	
